BRCA1 expr act = increases BRCA1 expression; MCF7-BRCA1-FFLuc reporter, luminescence, 48 h; response scale: scaled: vehicle 0%, 10 µM genistein 100%; Potency, µM (series often up to 46.1 µM), without a hit: at the highest dose activation, usual class: activators; actives 1.1% (n = 380,000); AID 624202; note: potency is the fitted concentration of half-maximal effect; nearly all actives have a fitted effect of over 80% in size
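Using MCF7 cells harboring a BRCA1 firefly luciferase reporter, plated 2 h before compound pinning, the screen measured luminescence after 48 h incubation. Responses were normalized to DMSO and 10 microM genistein, then fitted for concentration-effect.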
p53 reactivation = re-activators of mutant p53; H1299 p53-A138V BP100-luciferase reporter, luminescence, 24 h; Potency, µM (doses to about 92.2 µM), inactives show at the highest dose activity change, positive = activation, hits mostly activators; actives 0.063% (n = 320,000); AID 504706; note: potency is the fitted concentration of half-maximal effect; % of control where 0% means no effect; nearly all actives have a fitted effect of over 45% in size
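H1299 (p53-null), stable ts p53-A138V + BP100-Luc; 1000 cells/well, Opti-MEM/10% FBS; cpd 4 pt, 1:5; 24 h, 37 deg C, 5% CO2; detection reagent 10 min RT; luminescence.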
GLS inhibitor = glutaminase GLS (human) inhibition. AID 624170. Potency, µM (highest dose often 45.5 µM), for the others: at the top dose activity change, negative = inhibition, most hits filed as inhibitors. actives 0.21% (n = 410,000). O94925. GLS enzymatic activity, qHTS titration; note: potency is the fitted concentration of half-maximal effect; % is set by controls: 0 for no effect and ±100 for the full control effect
Target sequence (O94925 whole entry, looked up): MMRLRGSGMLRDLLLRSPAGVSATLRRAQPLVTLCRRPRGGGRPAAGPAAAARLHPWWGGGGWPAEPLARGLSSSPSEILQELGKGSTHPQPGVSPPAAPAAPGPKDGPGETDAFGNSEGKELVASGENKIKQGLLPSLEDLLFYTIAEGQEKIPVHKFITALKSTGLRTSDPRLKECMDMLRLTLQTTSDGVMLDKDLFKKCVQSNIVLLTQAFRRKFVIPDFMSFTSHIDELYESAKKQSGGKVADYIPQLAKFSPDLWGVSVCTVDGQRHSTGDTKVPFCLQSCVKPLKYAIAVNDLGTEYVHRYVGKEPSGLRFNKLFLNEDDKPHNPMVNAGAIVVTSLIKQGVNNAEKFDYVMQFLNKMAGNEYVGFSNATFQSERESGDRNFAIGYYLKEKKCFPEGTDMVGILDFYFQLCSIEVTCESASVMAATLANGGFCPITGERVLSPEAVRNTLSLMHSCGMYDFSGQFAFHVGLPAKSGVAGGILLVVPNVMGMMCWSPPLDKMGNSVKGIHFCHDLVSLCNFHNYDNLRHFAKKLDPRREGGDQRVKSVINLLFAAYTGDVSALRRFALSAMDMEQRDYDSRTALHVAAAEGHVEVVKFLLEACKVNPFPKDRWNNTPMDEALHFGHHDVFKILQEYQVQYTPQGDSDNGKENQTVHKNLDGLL
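Assay buffer: 45 mM KH2PO4 pH 8.2, 0.02% Tween-20. hKGA acts on L-glutamine (1 mM solution added); product glutamate is reported by an oxidase/peroxidase Amplex Red coupling, with fluorescence taken at baseline and 30 min.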
TCR act = activators of T cell receptors; primary human leukocytes, anti-CD3, IL-2 HTRF, 48 h; Potency, µM (titrated, usually from 9.22 µM), without a hit: top-dose activation of IL-2 secretion, usual class: activators; 330,000 tested, under 10 active; note: % of control where 0% means no effect
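HTRF read-out of IL-2 secretion: europium cryptate donor excited at 320nm, d2 acceptor emission at 665nm. Cells were primary human leukocytes incubated 48 hr with compounds and a-CD3 beads, supplying TCR signal only.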
N370S GC mod = N370S glucocerebrosidase modulation, Gaucher chaperone candidate; N370S GC spleen homogenate, 4MU-glucoside fluorescence; Potency, µM (doses to about 59.4 µM), inactives show at the top dose activity change, negative = inhibition, actives largely listed as inhibitors; actives 0.092% (n = 330,000); P04062;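 note: potency is the fitted concentration of half-maximal effect; 0% = full enzyme activity and -100% = no enzyme basal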
TSHR antagonist = blocks TSH signaling through the human TSH receptor | TSHR-expressing cells, TSH-stimulated cAMP HTRF, 2 h; hits give low values | activity change, negative = inhibition, % at 11.5 µM | actives 0.2% (n = 330,000) | AID 504810;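 active = activity change below a set negative limit, meaning inhibition stronger than a set level, cut at about -70% in these data; inconclusive = activity change between two set negative limits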; note: % is set by controls: 0 for no effect and ±100 for the full control effect
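Cell-based HTRF cAMP assay; TSHR cells + compound, TSH EC80 (4nM final), 2 h, 37 deg C. Lysis with anti-cAMP cryptate and cAMP-d2, 30 min RT, read 665/620 nm.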
* marks the source's active call; other numbers are inactive results; ? = inconclusive; nt = no result given; ! = not confirmed by another sample; [ ] = another dose, or the depositor's remark. Hits are enriched below; roughly 1.4% of the tested compounds scored in any of these assays. Unless noted, calls come from the whole dose curve; as a rule, active = well fitted curve in the direction sought with a large enough effect; inconclusive = small, poorly fitted or top-dose-only effect, or another doubt; inactive = no such curve, though single readings can be large; an effect the other way counts as inactive or inconclusive.

SMILES	BRCA1 expr act	p53 reactivation	GLS inhibitor	TCR act	N370S GC mod	TSHR antagonist
COc1ccc2cc(CCNC(=O)c3ccco3)c(=O)[nH]c2c1	102%	?	-16%	1%	3%	-36
COc1cccc(NC(=O)CSc2nc3ccc(NC(=O)c4cccs4)cc3s2)c1	1%	nt	-3%	nt	nt	nt
NC(=S)NNc1ccnc2cc(Cl)ccc12	6%	-2%	6.3µM*	7%	-12%	17
Cc1ccc(-c2nc(Nc3ccc(O)cc3)c3ccccc3n2)cc1	-90%	9%	44%	-2%	?	3
CN(C)Cc1c(O)ccc2cc(-c3nc4ccccc4n3C)c(=O)oc12	13µM*	28%	7%	-28%	?	-1
COc1ccc(N(CC(=O)Nc2cccc(F)c2)S(=O)(=O)c2c(C)[nH]c(=O)[nH]c2=O)cc1	-28%	4%	0%	2%	11µM*	7
O=C(N/N=C/c1ccccc1)C(=O)N/N=C/c1ccccc1	1%	4%	-2%	-2%	-4%	-7
O=C(COC(=O)c1cccc(-n2cnnn2)c1)c1ccc(F)cc1	?	14%	0%	1%	2%	-3
CS/C(N)=N/N=C/c1ccc([N+](=O)[O-])cc1	11µM*	18%	11%	1%	-9%	2
CCOC(=O)c1ccc(NC(=O)Nc2ccccn2)cc1	5µM*	7%	13%	-2%	?	-17
CCC1CCCCN1C(=O)CSc1nnc(-c2ccco2)o1 (stereo not drawn)	3.2µM*	?	1%	1%[46.1 µM]	2%	7
Cc1nc2ccc(NC(=O)CCC3CCCC3)cc2s1	11µM*	?	24%	0%	-10%	4
O=C(N/N=C/c1cccc2ccccc12)c1cccnc1	?	2%	-3%	-50%	-17%	2
CN(C(=O)c1cc(-c2ccc3c(c2)OCO3)on1)c1ccccc1	2.8µM*	28%	5%	1%	1%	-7
Fc1ccc(Cc2nnc(-c3cccs3)o2)cc1	10µM*	?	-11%	-7%[46.1 µM]	-3%	3
N/C(=N\OC(=O)c1cccc(Br)c1)c1ccncc1	14µM*	4%	1%	0%	8%	-12
C=C(C)C(=O)Nc1cccc(C2=NOC3(C2)C[C@@H](C(N)=O)N(C(=O)C2(C)CC2)C3)c1 (stereo partly drawn)	-3%	0%	28µM*	2%	8%	7
O=C(NC(=S)Nc1nc2c(s1)CCCC2)c1ccccc1	28%	?	12%	-4%[46.1 µM]	3%	-9
Cc1nc(-c2ccc(C(=O)Nc3ccc(F)cc3)cc2)cs1	?	0%	-10%	2%	1%	-4
COc1ccccc1CCNC(=O)c1ccc(-c2nc(CSc3ccc(C)cc3)c(C)o2)cc1	nt	nt	-2%	nt	nt	nt
COc1ccc(Nc2nnc(-c3ccc(O)cc3)c3ccccc23)cc1C(N)=O	-1%	1%	7.9µM*	-13%	?	-9
O=C(Cc1ccc(Cl)cc1)NO	0%	nt	nt	nt	nt	nt
CCc1ccc(N2CC(C(=O)OCc3csc(CC(=O)Nc4ccccc4C)n3)CC2=O)cc1 (stereo not drawn)	4%	7%	-1%	-8%	nt	-20
Cc1c(C)c2ccc(OCC(=O)N[C@@H](Cc3ccccc3)C(=O)O)cc2oc1=O	1%	nt	16µM*	4%	-13%	20
O=C(/C=C/c1ccc2c(c1)OCO2)c1ccc[nH]1	7.9µM*	?	2%	2%[46.1 µM]	4%	-7
SMILES	BRCA1 expr act	p53 reactivation	GLS inhibitor	TCR act	N370S GC mod	TSHR antagonist
Clc1ccccc1CSc1nnc(-c2ccncc2)o1	8.9µM*	?	-4%	1%	7%	2
O=C1OC2(c3ccccc31)c1ccccc1-c1ccccc12	-56%	nt	-16%	-1%	nt	nt
Cc1cccc(NC(=O)Cc2ccc(-c3ccccc3)cc2)n1	32%	5%	-6%	-8%	1%	-37
O=C(CCS(=O)(=O)c1ccccc1)Nc1ccc2c(c1)OCO2	7.9µM*	6%	44%	4%	6%	-2
COc1ccc(NC(=O)c2oc3ccccc3c2NC(=O)C23CC4CC(CC(C4)C2)C3)c(OC)c1	7%	nt	-8%	nt	nt	nt
O=C(Nc1ccc2c(c1)OCO2)c1cccc(F)c1	11µM*	nt	-17%	-7%	6%	nt
Cc1nc(C(=O)Nc2ccccc2)sc1C(=O)Nc1ccccc1	2.8µM*	?	-3%	-5%	0%	-8
COc1ccc(-c2nn3c(-c4cc(-c5ccccc5)n[nH]4)nnc3s2)cc1OC	6%	nt	nt	nt	nt	nt
C=C(C)CNC(=S)Nc1nc2c(cc1C(=O)OCC)CCCC2	7.1µM*	?	-3%	-4%[46.1 µM]	3%	6
COc1ccc(-c2nnc(Nc3ccc(OC)c(C(N)=O)c3)c3ccccc23)cc1	nt	nt	6%	nt	nt	nt
COc1ccc(-c2nc3cccc(C)n3c2Nc2ccc(C)cc2)cc1	-1%	nt	nt	nt	nt	nt
Cc1nc(-c2ccc3c(c2)OCCCO3)cs1	2.5µM*	7%	0%	-9%	2%	4
CCN(/C=N/c1sc2c(c1C#N)CCCCC2)CC	6.3µM*	16%	7%	-2%	?	0
CCCCN(C(=O)CSc1nnc(-c2ccccc2)o1)c1c(N)n(CCC)c(=O)[nH]c1=O	29%	4%	-1%	2%	nt	2
N/C(=N\OC(=O)c1ccc(Br)cc1)c1ccncc1	4µM*	8%	-4%	9%	-3%	18
CC(=O)OC[C@@H]1O[C@@H](O/N=C2/C[C@@H](O)[C@@H](O)[C@@H]3[C@@H]4C(=O)N(C(C)(C)C)C(=O)[C@H]4CC[C@H]23)[C@H](OC(C)=O)[C@H](OC(C)=O)[C@@H]1OC(C)=O	nt	nt	nt	nt	2%[12.8 µM]	nt
CSCC[C@H](NC(=O)[C@@H]1CCCN1C(=O)CNC(=O)[C@H](CCCCN)NC(=O)[C@H](Cc1cnc[nH]1)NC(=O)[C@H](CO)NC(=O)[C@H](CC(C)C)NC(=O)[C@H](CCCN=C(N)N)NC(=O)[C@@H]1CCCN1C(=O)[C@H](CCCN=C(N)N)NC(=O)[C@@H]1CCC(=O)N1)C(=O)N1CCC[C@H]1C(=O)N[C@@H](Cc1ccccc1)C(=O)O	nt	nt	nt	nt	4%	nt
Cn1c(CCNC(=O)c2ccco2)nc2cc(NC(=O)c3ccco3)ccc21	8.9µM*	14%	4%	2%	1%	15
COC(=O)c1ccc2nc(C)cc(Nc3cccc(Cl)c3C)c2c1	-28%	nt	-2%	nt	nt	nt
O=C(NCCC1=CCCCC1)C(=O)NCC1OCCCN1S(=O)(=O)c1ccccc1 (stereo not drawn)	5%	-4%	10%	-3%[46.1 µM]	15%	-90*
Clc1ccccc1-c1cc2nc(NCCCn3ccnc3)ccn2n1	10µM*	nt	-3%	nt	nt	nt
CC(OC(=O)c1ccccc1OCC(=O)Nc1ccc(Br)cc1)C(=O)NC1CCCC1 (stereo not drawn)	15%	nt	nt	nt	nt	nt
C[n+]1c(-c2ccccc2)cc2c(=Cc3ccc([N+](=O)[O-])cc3)c3ccccc3n21	-88%	nt	10µM*	6%	nt	nt
Cc1cnc(NC(=O)c2ccc3c(c2)OCCO3)s1	?	-18%	-5%	5%	nt	25
Oc1ccccc1N1CCN(c2ccc3ccccc3n2)CC1	?	?	10µM*	0%	3%	-77*
CCC(C)C(C(=O)OCC[N+](C)(CC)CC)c1ccccc1 (stereo not drawn)	nt	nt	-1%	nt	nt	nt
O=c1[nH]c(COc2ccccc2)nc2ccccc12	50%	?	9%	3%	-7%	-5
Cc1ccc(SCc2cn3cc(Cl)ccc3n2)cc1	10µM*	16%	-4%	1%	-5%	-11
